# In PubChem BioAssay (NCATS):
# Results filed as inconclusive are left out. A call without a number means that no potency is given here. Activity calls are given as the source filed them. Calls follow the shape of the dose curve; as a rule, active = well fitted inhibition curve with a large enough effect in the signal ratio, with a control signal flat (not every such curve was filed as active); inconclusive = small, poorly fitted or top-dose-only effect, or effect the other way, or a change in a side signal; inactive = flat fitted curve, though single readings scatter; the % refers to the signal ratio.
# Target: Peroxisome proliferator-activated receptor gamma (Homo sapiens) (UniProt P37231)
# Sequence (P37231 whole entry, looked up): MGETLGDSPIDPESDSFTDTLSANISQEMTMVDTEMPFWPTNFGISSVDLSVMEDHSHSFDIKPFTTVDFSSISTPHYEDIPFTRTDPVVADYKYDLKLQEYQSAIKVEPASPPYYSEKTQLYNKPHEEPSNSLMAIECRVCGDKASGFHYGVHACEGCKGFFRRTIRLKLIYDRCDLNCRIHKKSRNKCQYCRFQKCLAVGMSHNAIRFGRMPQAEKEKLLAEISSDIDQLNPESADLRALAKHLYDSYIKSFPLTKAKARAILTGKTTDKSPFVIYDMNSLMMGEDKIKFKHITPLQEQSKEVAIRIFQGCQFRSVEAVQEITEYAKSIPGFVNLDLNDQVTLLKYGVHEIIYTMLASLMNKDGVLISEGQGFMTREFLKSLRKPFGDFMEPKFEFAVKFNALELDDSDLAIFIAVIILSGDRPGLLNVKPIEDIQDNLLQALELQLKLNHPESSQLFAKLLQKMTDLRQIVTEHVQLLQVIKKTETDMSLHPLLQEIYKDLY
# Experiment: qHTS assay for small molecule antagonists of peroxisome proliferator-activated receptor gamma signaling (AID 588537)
# Conditions: HEK293 PPARg-UAS-bla, beta-lactamase ratio, antagonist mode; series mostly up to 76.8 µM
# Description: NIH Chemical Genomics Center [NCGC]
# U.S. Environmental Protection Agency [EPA]
# National Institutes of Environmental Health Sciences [NIEHS]
# National Toxicology Program [NTP]
# The Peroxisome proliferator-activated receptors (PPARs) are lipid-activated transcription factors of the nuclear receptor superfamily with three distinct subtypes namely PPAR alpha, PPAR delta (also called PPAR beta) and PPAR gamma. All these subtypes heterodimerizes with Retinoid X receptor (RXR) and these heterodimers regulate transcription of various genes. PPAR-gamma (glitazone receptor) ligands have been used in the treatment of type 2 diabetes and dyslipidaemia. It is involved in the regulation of glucose and lipid metabolism. PPAR-gamma activates certain genes like Paraoxonase 1 which is responsible for hydrolyzing organophosphates. PPAR-gamma ligands may also be therapeutically important in the treatment of coronary artery disease, obesity and cancer and atherosclerosis.
# NCGC Assay Protocol Summary
# Using a beta-lactamase reporter-gene under control of Peroxisome Proliferator-Activated-gamma (PPAR-gamma) response element, a cell-based assay [GeneBLAzer PPAR-gamma-UAS-bla assay developed by Invitrogen] was used to measure PPAR-gamma ligands signaling. GeneBLAzer PPAR-gamma-UAS-bla-HEK293 cells were used with assay medium containing 1% charcoal/dextran treated FBS. The assay was performed in clear bottom black Greiner 1536-well plates. Library compounds were measured for their ability to inhibit the reporter gene activity. Compounds were screened in a titration series in 1536-well format. The fluorescence intensity (405 nm excitation, 460/530 nm emission) was measured using an EnVision plate reader. Data was normalized relative to Rosiglitazone control (50 nM, 100%), and DMSO only wells (basal, 0%). Concentration-response titration points for each compound were fitted to the Hill equation yielding concentrations of half-maximal inhibition (IC50) and maximal response (efficacy) values.
# qHTS protocol for PPAR-gamma beta-lactamase assay in antagonist mode
# [Step] [Parameter] [Value] [Description]
# 1. Reagent; 5 uL; 3000 cells/well
# 2. Incubation; 37 C for 6-6.5 hrs
# 4. Controls (GW9662, PPAR-gamma antagonist); 23 nL,
# 5. Agonist (Stimulator); 1uL; Rosiglitazone at 50 nM (final) concentration
# 6. Incubation; 37 C for 16 hrs
# 7. Detection reagent; 1 uL of CCF4-dye
# 8. Incubation; RT for 2 hrs
# 9. Detection; Fluorescence; Envision plate reader
row,SMILES,Potency
1,CC(C)[C@H](C(=O)O[C@H](C#N)c1cccc(Oc2ccccc2)c1)c1ccc(Cl)cc1,inactive
2,Clc1ccccc1-c1nnc(-c2ccccc2Cl)nn1,inactive
3,C/C=C(\C)C(=O)O[C@H]1C[C@@H](OC(C)=O)[C@@]2(C(=O)OC)CO[C@H]3[C@@H](O)[C@@](C)([C@]45O[C@@]4(C)[C@H]4C[C@@H]5O[C@@H]5OC=C[C@@]54O)[C@H]4[C@]1(CO[C@]4(O)C(=O)OC)[C@@H]32,inactive
4,Clc1ccc(C2(Cn3cncn3)CC(Br)CO2)c(Cl)c1 (stereo not given),inactive
5,CCCCNC(=O)OCC#CI,inactive
6,N#CN=C1SCCN1Cc1ccc(Cl)nc1,inactive
7,C=C(C)CN(CC)c1c([N+](=O)[O-])cc(C(F)(F)F)cc1[N+](=O)[O-],inactive
8,O=P(O)(O)CN(CP(=O)(O)O)CP(=O)(O)O,inactive
9,CNC(=O)N(C)c1nc2ccccc2s1,inactive
10,CCC(C)n1c(=O)[nH]c(C)c(Br)c1=O (stereo not given),inactive
11,CCOP(=S)(S)OCC,inactive
12,CNC(=S)S,inactive
13,C#CCN1CC(=O)N(COC(=O)[C@@H]2[C@@H](C=C(C)C)C2(C)C)C1=O,inactive
14,Clc1ccc(-c2cc(Cl)c(Cl)cc2Cl)cc1Cl,inactive
15,CC(=NC#N)N(C)Cc1ccc(Cl)nc1,inactive
16,Cc1cc(Cl)ccc1OCC(=O)O,inactive
17,CC(C)C1(C)N=C(c2ncccc2C(=O)O)NC1=O (stereo not given),inactive
18,O=Cc1cccc(Oc2ccccc2)c1,inactive
19,CC(C)(C)C(=O)[C@H](Oc1ccc(Cl)cc1)n1cncn1,inactive
20,CC(Oc1cccc(Cl)c1)C(=O)O (stereo not given),inactive

row,SMILES,Potency
1,CCC/C(=N\OCC)C1=C(O)CC(CC(C)SCC)CC1=O (stereo not given),inactive
2,O=S1OC[C@@H]2[C@H](CO1)[C@@]1(Cl)C(Cl)=C(Cl)[C@]2(Cl)C1(Cl)Cl (stereo not given in full),inactive
3,CCOc1nc(C(Cl)(Cl)Cl)ns1,inactive
4,CCC[CH2][Sn](=[O])[CH2]CCC,inactive
5,CCOP(=O)(SC(C)CC)N1CCSC1=O (stereo not given),inactive
6,CCC(C)Nc1c([N+](=O)[O-])cc(C(C)(C)C)cc1[N+](=O)[O-] (stereo not given),inactive
7,O=S(=O)(c1ccc(O)cc1)c1ccc(O)cc1,inactive
8,O=Nc1ccc(Nc2ccccc2)cc1,inactive
9,CS(=O)(=O)c1cc(C(F)(F)F)ccc1C(=O)c1cnoc1C1CC1,inactive
10,Cc1cnc(C2=NC(C)(C(C)C)C(=O)N2)c(C(=O)O)c1 (stereo not given),inactive
11,CC(Oc1cc(Cl)c(Cl)cc1Cl)C(=O)O (stereo not given),inactive
12,CCOP(=S)(OCC)Oc1nc(Cl)n(C(C)C)n1,inactive
13,CC(C)C(C(=O)OC(C#N)c1cccc(Oc2ccccc2)c1)c1ccc(Cl)cc1 (stereo not given),inactive
14,CCSC(=O)N(CC)C1CCCCC1,inactive
15,Nc1cccc(Cl)c1Cl,inactive
16,O=C(NC(=O)c1c(F)cccc1F)Nc1cc(Cl)c(OC(F)(F)C(F)C(F)(F)F)c(Cl)c1F (stereo not given),inactive
17,CCCCOC(=O)[C@@H](C)Oc1ccc(Oc2ccc(C#N)cc2F)cc1,inactive
18,CC1CCCCC1NC(=O)Nc1ccccc1 (stereo not given),inactive
19,O=C(NC(=O)c1c(F)cccc1F)Nc1cc(Cl)c(OC(F)(F)C(F)F)c(Cl)c1,inactive
20,Cc1c(COC(=O)C2C(/C=C(\Cl)C(F)(F)F)C2(C)C)cccc1-c1ccccc1 (stereo not given),inactive
